Records with an inconclusive call do not appear. Active and inactive are the calls of the source. Unless noted, calls come from the whole dose curve; as a rule, active = well fitted curve in the direction sought with a large enough effect in the repeat runs; inconclusive = weak or mixed curves; inactive = no such curve, though single readings can be large; an effect the other way counts as inactive or inconclusive.
Assays:
[1] = qHTS assay for small molecule agonists of the p53 signaling pathway (AID 651631; calls by dose curve; note: nearly all actives have a fitted effect of over 15% in size)
Outline: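 Agonist mode screen using a stably integrated beta-lactamase gene under p53 response elements in HCT-116 cells. Compound exposure lasts 16 h at 37 °C; fluorescence intensity is measured following 2 h FRET substrate loading.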

[2] = qHTS assay for small molecules that induce genotoxicity in human embryonic kidney cells expressing luciferase-tagged ATAD5 (AID 651632); note: nearly all actives have a fitted effect of over 15% in size
Outline: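 HEK293T cells carrying luciferase-tagged ATAD5 were given compound or DMSO vehicle and incubated 16 hr at 37C, 5% CO2. Luciferase activity was read after 30 min at room temperature with Amplite; a rise signals genotoxic stress.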

[3] = qHTS assay for small molecule agonists of the p53 signaling pathway - cell viability (AID 651633; calls by dose curve;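 note: p53RE-bla HCT reporter cells with a stable beta-lactamase p53 reporter; series mostly up to about 83 µM; nearly all actives have a fitted effect of over 30% in size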)
Outline: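 Viability counter-read: CellTiter-Glo luminescence (30 min, room temperature) in the same p53RE-bla plates. These plates had been exposed to compounds for 16 h at 37 C.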

[4] = qHTS assay for small molecules that induce genotoxicity in human embryonic kidney cells expressing luciferase-tagged ATAD5 - cell viability (AID 651634; calls by dose curve; note: nearly all actives have a fitted effect of over 25% in size)
Outline: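 HEK293T cells carrying luciferase-tagged ATAD5, 2,000 cells/well, exposed to compound for 15.5 hr at 37C. Viability read as live-cell protease activity by CellTiter-Fluor fluorescence after 30 min at 37C.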

[5] = qHTS assay for small molecule disruptors of the mitochondrial membrane potential - cell viability (AID 720634; calls by dose curve;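 note: human HepG2 liver cancer cells; series mostly up to about 83 µM; nearly all actives have a fitted effect of over 20% in size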)
Outline: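 HepG2 cells, 2,000 per well, attached overnight, then treated 1 hr at 37 C, 5% CO2. Viability read as ATP by CellTiter-Glo luminescence after 30 min at room temperature. Read in the same wells as the m-MPI membrane-potential dye assay.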

[6] = qHTS assay to test for compound auto fluorescence at 590 nm (red) in HepG2 cells (AID 720674)
Outline: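 1 hr compound incubation on HepG2 cells, 37 C, 5% CO2; plate read ex 540 nm / em 590 nm; intensities reported as Rose Bengal sodium equivalents.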

[7] = qHTS assay to test for compound auto fluorescence at 535 nm (green) in HepG2 cells (AID 720675)
[8] = qHTS assay to test for compound auto fluorescence at 460 nm (blue) in HEK293 cells (AID 720678)
Outline: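 HEK293 cells (2,000 per well, medium with 10% dialyzed FBS) attached for 4-5 hr at 37C, then received compound and stood overnight at 37C, 5% CO2. Blue fluorescence was read at Ex/Em 405/460 nm and expressed relative to triamterene.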

[9] = qHTS assay to test for compound auto fluorescence at 590 nm (red) in HEK293 cells (AID 720679)
Outline: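 HEK293 cells (2,000/well, medium with 10% dialyzed FBS) attached for 4-5 hr at 37C, received 23 nL compound and were incubated overnight at 37C, 5% CO2. Red fluorescence was then read at 540/590nm Ex/Em, referenced to Rose Bengal sodium.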

[10] = qHTS assay to test for compound auto fluorescence at 535 nm (green) in HEK293 cells (AID 720680)
[11] = qHTS assay to test for compound auto fluorescence at 460 nm (blue) in HEK293 cell free culture (AID 720681)
Outline: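 Blue fluorescence (Ex 405/Em 460 nm, triamterene-equivalent) was read immediately after pin transfer of compound or DMSO into medium (DMEM, 10% FBS) without cells.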

[12] = qHTS assay to test for compound auto fluorescence at 535 nm (green) in HEK293 cell free culture (AID 720682)
Outline: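 No cells present: wells hold DMEM supplemented with 10% FBS, into which compound or vehicle is pinned. Green emission is then recorded (485 nm excitation, 535 nm emission) and scaled to fluorescein.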

[13] = qHTS assay to test for compound auto fluorescence at 590 nm (red) in HEK293 cell free culture (AID 720683)
Outline: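 Red-channel autofluorescence of compounds in culture medium (DMEM, 10% FBS), no cells, measured at 540/590 nm. Rose Bengal sodium is the reference fluorophore for equivalence.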

[14] = qHTS assay to test for compound auto fluorescence at 590 nm (red) in HepG2 cell free culture (AID 720684)
Outline: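 Steps: dispense MEM/10% FBS medium, no cells; pin compound or DMSO vehicle; read red channel, Ex/Em 540/590 nm. Output given as Rose Bengal sodium equivalents.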

[15] = qHTS assay to test for compound auto fluorescence at 460 nm (blue) in HepG2 cell free culture (AID 720685)
Outline: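 Compound (23 nL) or DMSO pinned into cell-free MEM with 10% FBS; blue fluorescence read at 405/460 nm excitation/emission, expressed as auto-fluorescence equivalency to triamterene.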

[16] = qHTS assay to test for compound auto fluorescence at 535 nm (green) in HepG2 cell free culture (AID 720686)
[17] = qHTS assay to test for compound auto fluorescence at 460 nm (blue) in HepG2 cells (AID 720687)
Outline: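 Blue-channel autofluorescence (Ex/Em 405/460 nm, triamterene-equivalent) was measured after 1 hr compound exposure at 37 C, 5% CO2. Cells were HepG2, plated overnight at 37 C in MEM plus 10% FBS.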

[18] = biological target: Glucocorticoid receptor (Homo sapiens) (UniProt P04150); test: qHTS assay to identify small molecule agonists of the glucocorticoid receptor (GR) signaling pathway (AID 720691; active = well fitted activation curve with a large enough effect in the signal ratio in the repeat runs, not every such curve was filed as active; the % refers to the signal ratio)
Outline: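 GR-bla HeLa cells carrying a GRE-driven beta-lactamase reporter, exposed to compounds for 18 h at 37 C. Reporter activation read as fluorescence after 2 h with LiveBLAzer B/G FRET substrate at room temperature.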

[19] = biological target: Glucocorticoid receptor (Homo sapiens) (UniProt P04150); test: qHTS assay to identify small molecule antagonists of the glucocorticoid receptor (GR) signaling pathway (AID 720692; active = well fitted inhibition curve with a large enough effect in the signal ratio in the repeat runs, not every such curve was filed as active; the % refers to the signal ratio)
Outline: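 GR-bla HeLa cells carrying a GRE-driven beta-lactamase reporter received compound after 4 h plating, then dexamethasone (5 nM final). After 18 h at 37C, the FRET substrate was loaded for 2 h at room temperature and fluorescence read.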

[20] = qHTS assay for small molecule disruptors of the mitochondrial membrane potential (AID 720635)
Outline: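 Mitochondrial membrane potential tracked with Mito-MPS dye, red aggregates (ex 540/em 590 nm) against green monomers (ex 490/em 535 nm). Compound treatment 1 hr at 37C, dye 30 min in HepG2.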

Measured: Potency

Chain of Glucocorticoid receptor (Homo sapiens) (P04150 whole entry, looked up): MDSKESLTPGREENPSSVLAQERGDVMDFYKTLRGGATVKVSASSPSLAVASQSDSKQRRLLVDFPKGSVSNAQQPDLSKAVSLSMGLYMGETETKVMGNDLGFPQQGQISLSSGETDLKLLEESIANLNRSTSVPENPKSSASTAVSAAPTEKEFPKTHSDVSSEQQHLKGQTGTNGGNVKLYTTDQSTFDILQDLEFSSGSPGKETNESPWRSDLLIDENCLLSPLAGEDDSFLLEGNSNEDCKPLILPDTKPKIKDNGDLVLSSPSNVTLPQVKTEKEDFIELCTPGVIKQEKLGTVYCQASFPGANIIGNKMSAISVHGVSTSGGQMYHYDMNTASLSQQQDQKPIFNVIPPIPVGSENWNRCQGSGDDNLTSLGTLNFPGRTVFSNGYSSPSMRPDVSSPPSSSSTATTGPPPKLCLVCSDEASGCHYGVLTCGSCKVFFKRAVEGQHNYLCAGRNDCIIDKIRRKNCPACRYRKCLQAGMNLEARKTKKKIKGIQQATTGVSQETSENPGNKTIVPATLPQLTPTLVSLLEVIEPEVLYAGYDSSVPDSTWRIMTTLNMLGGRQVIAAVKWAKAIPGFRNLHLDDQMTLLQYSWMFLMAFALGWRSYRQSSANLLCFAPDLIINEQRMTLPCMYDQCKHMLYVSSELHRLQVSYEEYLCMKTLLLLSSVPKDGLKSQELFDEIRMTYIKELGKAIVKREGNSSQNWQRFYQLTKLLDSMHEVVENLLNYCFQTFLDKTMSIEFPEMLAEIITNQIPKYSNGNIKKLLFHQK

OCCc1ccccn1
not listed: [20]
inactive: all other assays above

C=CCOCC(O)CO (configuration not stated)
not listed: [20]
inactive: all other assays above

CN(C)CCCN(C)CCCN(C)C
not listed: [20]
inactive: all other assays above

CC1(C)[C@@H]2CC[C@@]1(C)[C@H](O)C2
not listed: [17] | [20]
inactive: all other assays above

CCCCS(=O)(=O)N[C@@H](Cc1ccc(OCCCCC2CCNCC2)cc1)C(=O)O
not listed: [4] | [16] | [18] | [19]
inactive: all other assays above

Clc1cc(Cl)c(Cl)nc1Cl
not listed: [4] | [16] | [18] | [19]
inactive: all other assays above

CCOC(=O)C1=NOC(c2ccccc2)(c2ccccc2)C1
not listed: [6] | [20]
inactive: all other assays above

CCCCCC(=O)OCCc1ccccc1
not listed: [6] | [14] | [20]
inactive: all other assays above

CC(=O)Nc1ccc(OCC(O)CNC(C)C)cc1 (configuration not stated)
not listed: [8] | [17] | [20]
inactive: all other assays above

CC1=CCC(O)(C(C)C)CC1 (configuration not stated)
not listed: [7] | [8] | [14] | [20]
inactive: all other assays above

C[N+]1(C)[C@@H]2CC(OC(=O)[C@H](CO)c3ccccc3)C[C@H]1[C@@H]1O[C@@H]12 (some centres not stated)
not listed: [5] | [16] | [20]
inactive: all other assays above

CC(C)(C)C(=O)Oc1ccc(S(=O)(=O)Nc2ccccc2C(=O)NCC(=O)O)cc1
not listed: [4] | [18] | [19]
inactive: all other assays above

CO[Si](C)(OC)c1ccccc1
not listed: [5] | [16] | [19] | [20]
inactive: all other assays above

Cc1ccc(C(=O)c2ccccc2)cc1
not listed: [9] | [16] | [20]
inactive: all other assays above
